According to PubChem BioAssay:
Activity calls are given as the source filed them.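 The calls were made as follows, unless noted: active = normalized viability below 100% at a tested concentration; inactive = the rest.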

What was measured:
[1] = sensitizers of A549 cells to miR-34 induction, primary screen, imaging, A549 dox-inducible miR-34, nuclei and caspase counts (AID 1347080;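 active = compounds whose cell count with miR-34 switched on is under 0.7 times the count with it off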); conditions: A549 miR-34 inducible, Hoechst nuclei count, 48 h
[2] = survival rescue of mitochondrial mutant cells in low glucose, primary screen, MELAS cybrids, Rieske KO mouse fibroblasts, CellTiter-Glo (AID 1508586;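 active = mean z-score across replicates of 1.96 or higher in either the MELAS or the Rieske mutant cell line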;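 also: z relative to plate mean and SD of compound and empty wells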)
[3] = ovarian cancer cell viability with rucaparib, profiling panel, oncology-focused library, rucaparib conditional (AID 1508598); conditions: patient-derived ovarian cancer cells, CellTiter-Glo viability, 144 h, stronger effect = lower value
[4] = stronger effect = lower value, cell number ratio, induced over uninduced
[5] = measured here: relative caspase fold change +Dox/-Dox
[6] = measured here: total cells with miR-34 induction, stronger effect = lower value
[7] = measured here: total cells without miR-34 induction
[8] = MELAS cybrid survival, CellTiter-Glo 48 h, stronger effect = higher value
[9] = Rieske KO mouse fibroblast survival, CellTiter-Glo 72 h
[10] = at 0.000305 µM, OCI-C5x cells, with rucaparib 10 µM, 100% = cells with rucaparib alone
[11] = at 0.000305 µM, OCI-C5x cells, without rucaparib
[12] = at 0.000305 µM, OCI-P5x cells, with rucaparib 20 µM, 100% = cells with rucaparib alone
[13] = at 0.000305 µM, OCI-P5x cells, without rucaparib
[14] = at 0.00122 µM, OCI-C5x cells, with rucaparib 10 µM, 100% = cells with rucaparib alone
[15] = at 0.00122 µM, OCI-C5x cells, without rucaparib
[16] = at 0.00122 µM, OCI-P5x cells, with rucaparib 20 µM, 100% = cells with rucaparib alone
[17] = at 0.00122 µM, OCI-P5x cells, without rucaparib
[18] = at 0.00488 µM, OCI-C5x cells, with rucaparib 10 µM, 100% = cells with rucaparib alone
[19] = at 0.00488 µM, OCI-C5x cells, without rucaparib
[20] = at 0.00488 µM, OCI-P5x cells, with rucaparib 20 µM, 100% = cells with rucaparib alone
[21] = at 0.00488 µM, OCI-P5x cells, without rucaparib
[22] = at 0.0195 µM, OCI-C5x cells, with rucaparib 10 µM, 100% = cells with rucaparib alone
[23] = at 0.0195 µM, OCI-C5x cells, without rucaparib
[24] = at 0.0195 µM, OCI-P5x cells, with rucaparib 20 µM, 100% = cells with rucaparib alone
[25] = at 0.0195 µM, OCI-P5x cells, without rucaparib
[26] = at 0.0781 µM, OCI-C5x cells, with rucaparib 10 µM, 100% = cells with rucaparib alone
[27] = at 0.0781 µM, OCI-C5x cells, without rucaparib
[28] = at 0.0781 µM, OCI-P5x cells, with rucaparib 20 µM, 100% = cells with rucaparib alone
[29] = at 0.0781 µM, OCI-P5x cells, without rucaparib
[30] = at 0.313 µM, OCI-C5x cells, with rucaparib 10 µM, 100% = cells with rucaparib alone
[31] = at 0.313 µM, OCI-C5x cells, without rucaparib
[32] = at 0.313 µM, OCI-P5x cells, with rucaparib 20 µM, 100% = cells with rucaparib alone
[33] = at 0.313 µM, OCI-P5x cells, without rucaparib
[34] = at 1.25 µM, OCI-C5x cells, with rucaparib 10 µM, 100% = cells with rucaparib alone
[35] = at 1.25 µM, OCI-C5x cells, without rucaparib
[36] = at 1.25 µM, OCI-P5x cells, with rucaparib 20 µM, 100% = cells with rucaparib alone
[37] = at 1.25 µM, OCI-P5x cells, without rucaparib
[38] = at 5 µM, OCI-C5x cells, with rucaparib 10 µM, 100% = cells with rucaparib alone
[39] = at 5 µM, OCI-C5x cells, without rucaparib
[40] = at 5 µM, OCI-P5x cells, with rucaparib 20 µM, 100% = cells with rucaparib alone
[41] = at 5 µM, OCI-P5x cells, without rucaparib

CC(C)(C)C(=O)Nc1ccc2c(c1)C(=O)C(=O)c1ccccc1-2
active: viability [3, 12] 95.2% | viability [3, 13] 90.7% | viability [3, 16] 99.1% | viability [3, 17] 91.1% | viability [3, 20] 78.7% | viability [3, 21] 63.1% | viability [3, 24] 79% | viability [3, 25] 64.3% | viability [3, 28] 63.5% | viability [3, 29] 45.6% | viability [3, 30] 81.1% | viability [3, 32] 29.6% | viability [3, 33] 18.8% | viability [3, 38] 70.9% | viability [3, 40] 2.26% | viability [3, 41] 7.62%
-7.92: z-score [2, 9]
636: cell count [1, 7]
833: cell count [1, 6]
0.69: fold change [1, 5]
inactive: fold change [1, 4] 1.31 | z-score [2, 8] 0.258 | viability [3, 10] 109% | viability [3, 11] 109% | viability [3, 14] 127% | viability [3, 15] 103% | viability [3, 18] 116% | viability [3, 19] 114% | viability [3, 22] 119% | viability [3, 23] 112% | viability [3, 26] 118% | viability [3, 27] 113% | viability [3, 31] 112% | viability [3, 34] 114% | viability [3, 35] 113% | viability [3, 36] 103% | viability [3, 37] 104% | viability [3, 39] 107%

CN(C)CCOc1ccc(-c2nc(-c3ccc4c(c3)CCC4=NO)c(-c3ccncc3)[nH]2)cc1
1.04: fold change [1, 5]
inactive: fold change [1, 4] 0.921 | z-score [2, 8] -0.178 | viability [3, 10] 124% | viability [3, 11] 144% | viability [3, 14] 121% | viability [3, 15] 132% | viability [3, 18] 121% | viability [3, 19] 153% | viability [3, 22] 109% | viability [3, 23] 138% | viability [3, 26] 125% | viability [3, 27] 133% | viability [3, 29] 111% | viability [3, 30] 119% | viability [3, 31] 140% | viability [3, 33] 114% | viability [3, 34] 120% | viability [3, 35] 153% | viability [3, 37] 108% | viability [3, 38] 136% | viability [3, 39] 187% | viability [3, 41] 102%
6630: cell count [1, 6]
0.963: z-score [2, 9]
7200: cell count [1, 7]
active: viability [3, 12] 72.5% | viability [3, 13] 88.8% | viability [3, 16] 70.7% | viability [3, 17] 68.7% | viability [3, 20] 70.2% | viability [3, 21] 74.7% | viability [3, 24] 69.4% | viability [3, 25] 73.6% | viability [3, 28] 83.1% | viability [3, 32] 85.3% | viability [3, 36] 78.5% | viability [3, 40] 1.04%

Cc1cc([N+](=O)[O-])ccc1NS(=O)(=O)c1cc(Cl)ccc1Cl
0.518: fold change [1, 5]
3670: cell count [1, 6]
-3.52: z-score [2, 9]
3730: cell count [1, 7]
active: viability [3, 12] 74.5% | viability [3, 13] 83.8% | viability [3, 16] 65.9% | viability [3, 17] 73.5% | viability [3, 20] 62.7% | viability [3, 21] 74.6% | viability [3, 24] 65.1% | viability [3, 25] 76.4% | viability [3, 28] 99.2% | viability [3, 33] 99.3% | viability [3, 36] 96.3% | viability [3, 37] 89.4% | viability [3, 38] 99.8% | viability [3, 39] 87% | viability [3, 40] 91.1% | viability [3, 41] 70.2%
inactive: fold change [1, 4] 0.984 | z-score [2, 8] -0.622 | viability [3, 10] 116% | viability [3, 11] 110% | viability [3, 14] 122% | viability [3, 15] 118% | viability [3, 18] 120% | viability [3, 19] 111% | viability [3, 22] 118% | viability [3, 23] 110% | viability [3, 26] 122% | viability [3, 27] 121% | viability [3, 29] 101% | viability [3, 30] 109% | viability [3, 31] 115% | viability [3, 32] 101% | viability [3, 34] 102% | viability [3, 35] 123%

C=CCC1C=C(C)CC(C)CC(OC)C2O[C@@](O)(C(=O)C(=O)N3CCCC[C@H]3C(=O)OC(C(C)=CC3CCC(O)C(OC)C3)C(C)C(O)CC1=O)C(C)CC2OC (stereo not given in full)
7870: cell count [1, 6]
8580: cell count [1, 7]
0.683: z-score [2, 9]
inactive: fold change [1, 4] 0.917 | z-score [2, 8] -0.545
0.834: fold change [1, 5]

Cc1[nH]c(C=C2C(=O)Nc3ccc(S(=O)(=O)N(C)c4cccc(Cl)c4)cc32)c(C)c1C(=O)N1CCN(C)CC1
3230: cell count [1, 7]
-1.1: z-score [2, 9]
active: viability [3, 16] 92.9% | viability [3, 17] 98.8% | viability [3, 20] 89.6% | viability [3, 21] 96.9% | viability [3, 24] 96.9% | viability [3, 25] 94.2%
0.91: fold change [1, 5]
inactive: fold change [1, 4] 0.944 | z-score [2, 8] -0.734 | viability [3, 10] 109% | viability [3, 11] 113% | viability [3, 12] 106% | viability [3, 13] 104% | viability [3, 14] 117% | viability [3, 15] 112% | viability [3, 18] 118% | viability [3, 19] 113% | viability [3, 22] 116% | viability [3, 23] 126% | viability [3, 26] 120% | viability [3, 27] 125% | viability [3, 28] 104% | viability [3, 29] 102% | viability [3, 30] 122% | viability [3, 31] 131% | viability [3, 32] 113% | viability [3, 33] 107%
3050: cell count [1, 6]
